# From PubChem BioAssay AID588405 (Sanford-Burnham Center for Chemical Genomics, 2011)
# Out of some 360,000 compounds screened, about 6,200 (1.7%) were called active.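 How the source made its calls: active means inhibition of at least 50% at 20 µM; inactive means the rest.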 Only a selection was taken, and actives are over-represented in it overall.
# Assay: Peg3 promoter-driven luciferase inhibitors, primary screen, cell-based, HeLa, luciferase luminescence (AID 588405)
# Settings: HeLa PEG-Prom luciferase reporter, overnight, at 20 µM, active compounds read high
row,SMILES,inhibition
1,CCN(CC)CCCNC(=O)Cn1cnc2sc(C)c(S(=O)(=O)N3CCN(c4ncccn4)CC3)c2c1=O,-7.38% (inactive)
2,COc1cc(/C=C2/C(=O)ON=C2C)ccc1OCc1cccc(F)c1,45.1% (inactive)
3,Cc1ccc(NC(=O)O/N=C/c2cccc([N+](=O)[O-])c2)cc1,-85.8% (inactive)
4,CN(C)CCNC(=O)c1ccc(-c2cn3c(-c4ccc(Oc5ccccc5)cc4)cnc3cn2)cc1,99.7% (active)
5,CCc1nc2ccc(C(=O)N3CCN(S(=O)(=O)CC)CC3)cn2c1N(C=O)CCC(C)C,-6.03% (inactive)
6,CN(C)C(=O)c1cccc(-c2cnc3sc(NCc4ccc5c(c4)OCO5)nn23)c1,50.3% (active)
7,O=C(Nc1cccc2ccccc12)c1[nH]c(-c2ccccc2)c2c1C(=O)N(C1CC1)C2=O,52.8% (active)
8,CN(C)c1cccc(NC(=O)c2ccc(-c3ccc(F)c(F)c3)c3ccoc23)c1,-43.1% (inactive)
9,CC(C)(C)c1ccc(Oc2ccc(N)cc2)cc1,76.7% (active)
10,O=C(O)c1ccc(N/N=C/c2ccc3ncccc3c2)cc1,70.7% (active)
11,O=C(NCC1CCCO1)c1cc2c([nH]c3ccccc32)c(-c2ccc(F)cc2)n1 (configuration not stated),61.3% (active)
12,C[C@@H]1CN([C@@H](C)CO)C(=O)CCCn2cc(nn2)CO[C@H]1CN(C)S(=O)(=O)c1ccc(-n2cccn2)cc1,-0.13% (inactive)
13,Cc1ccccc1-c1n[nH]c(=S)n1/N=C/c1ccc(-c2ccccc2Br)o1,13.5% (inactive)
14,COc1ccc(-c2nnc3n2CCCCC3)cc1,11.4% (inactive)
15,O=C(NCc1cccc(C(F)(F)F)c1)c1ccc2sc(COCCO)nc2c1,-51.8% (inactive)
16,CCOC(=O)Nc1ccc2c(c1)N(C(=O)CCN1CCN(CCO)CC1)c1ccccc1CC2,3.85% (inactive)
17,S=C(NCCCc1ccccc1)Nc1ccc(Br)cc1,5.05% (inactive)
18,COc1cc(CCN=Cc2ccccc2O)c([N+](=O)[O-])cc1OC,-5.6% (inactive)
19,COc1ccc(C(=O)n2nc(-c3ccc(Cl)cc3)nc2N)cc1OC,10.6% (inactive)

row,SMILES,inhibition
1,CC(C)COC(=O)C1C2C=CC3(CN(C(C)c4ccc(Br)cc4)C(=O)C13)O2 (configuration not stated),6.1% (inactive)
2,CCOC(=O)c1sc(C)c2c1NC(C)(c1cccc3ccccc13)NC2=O (configuration not stated),34.8% (inactive)
3,CC(=O)Nc1ccc(-c2cn3cccnc3n2)cc1,-72.3% (inactive)
4,Cc1cccn2c(=O)c3cc(C(=O)NC4CCCCC4)sc3nc12,-45% (inactive)
5,O=C1CC(c2cccc(Br)c2)C2=C(CCCC2=O)N1 (configuration not stated),-11.1% (inactive)
6,CC1(C(=O)NS(=O)(=O)c2ccc(C#N)cc2)CCN1C(=O)CC1CCCC1 (configuration not stated),11.7% (inactive)
7,CC(=O)Nc1ccc(-c2ccnc3c2CC(C(=O)NC(C)C)O3)cc1 (configuration not stated),-1.44% (inactive)
8,Cc1csc(=O)n1CC(=O)OCC(=O)N(CC(C)C)c1c(N)n(Cc2ccccc2)c(=O)[nH]c1=O,-11.2% (inactive)
9,NC(=O)CSc1nnc(NC(=O)c2ccc(Br)o2)s1,-5.94% (inactive)
10,COc1ccc2cc(C(=O)NCC3CCCO3)[nH]c2c1 (configuration not stated),-95.8% (inactive)
11,COc1cc(C(=O)NNC(=O)c2ccc(S(=O)(=O)N3CCCCC3)cc2)cc(OC)c1OC,3.84% (inactive)
12,COc1cccc(NC(=O)C2(C)CCN2C(=O)CCC2CCCC2)c1 (configuration not stated),9.97% (inactive)
13,O=S(=O)(c1cccs1)N1CCN(Cc2ccccc2)CC1,0.76% (inactive)
14,Brc1ccc(-c2noc(-c3ccccc3)n2)o1,-291% (inactive)
15,COc1ccc(-c2nn(-c3ccccc3)cc2/C=C2/SC(=S)N(CCCC(=O)O)C2=O)c(C)c1,60.7% (active)
16,CN(C)c1ccc(C2N(C)C(=O)c3ccccc3N2C)cc1 (configuration not stated),17.6% (inactive)
17,COc1cccc(NC(=O)CN(C)C(C)C(=O)Nc2ccc(C#N)cc2)c1 (configuration not stated),20% (inactive)
18,Cc1cc(=O)oc2c3c(cc(OCC(=O)NCC(O)c4ccccc4)c12)OC(C)(C)CC3 (configuration not stated),12.4% (inactive)
19,Cc1cccc(C)c1-n1nnnc1C(CCc1ccccc1)N1CCN(C/C=C/c2ccccc2)CC1 (configuration not stated),4.21% (inactive)

row,SMILES,inhibition
1,CN1CCN(C(=O)c2ccc(-c3cc4nc(NCc5cccnc5)n(C)c(=O)c4s3)cc2)CC1,-4.53% (inactive)
2,CC(=O)Nc1c2c(nn1-c1cccc(C)c1)CSC2,1.92% (inactive)
3,CC(C)C1C(=O)N(Cc2cn(CCC3OCCO3)nn2)CCS(=O)(=O)N1Cc1ccc(-c2ccccc2C(F)(F)F)cc1 (configuration not stated),12.5% (inactive)
4,Cc1ccccc1S(=O)(=O)N1[C@@H](c2cccc(Cl)c2)C(C(=O)OC(C)(C)C)=CC[C@H]1c1ccc(Cl)cc1,0.82% (inactive)
5,C=CC[C@@H](CC(=O)N[C@H](CO)Cc1ccccc1)C(=O)N[C@H](C)COC(=O)[C@@H](CC=C)Cc1ccc(F)cc1,12.6% (inactive)
6,Cc1oc2c(c1C(=O)N1CCOCC1)C(=O)c1ccccc1C2=O,97.9% (active)
7,COc1ccc(Cl)cc1NC(=O)CCS(=O)(=O)c1ccc(Br)cc1,21.8% (inactive)
8,CC(C)c1ccccc1OCC(O)CN(CC(O)COc1cccc2ccccc12)C(C)C (configuration not stated),110% (active)
9,Cc1ccccc1CN1C(=O)c2ccccc2Sc2ccc(C(=O)NCCCN3CCOCC3)cc21,26.3% (inactive)
10,CCCCC(=O)NC(c1ccc(OC)c(OC)c1)c1ccc2cccnc2c1O (configuration not stated),60.4% (active)
11,CCOC(=O)C1=CCC2C(=O)N(Cc3ccccc3)C(=O)C12 (configuration not stated),-14.8% (inactive)
12,CCN(CC)C(=O)C1=C(C)N(Cc2ccc(F)cc2)C(=O)C(CC(=O)NC2CCCC2)C1 (configuration not stated),11% (inactive)
13,CCN(CCN(C)C)C(=O)c1ccc2nc(C)c(N(C)C(=O)CCc3ccccc3)n2c1,-8.8% (inactive)
14,O=c1c2sccc2nc(SCc2cc(=O)n3ccccc3n2)n1-c1ccc(Br)cc1,40.8% (inactive)
15,CCOC(=O)N(C)c1c(CC)nc2c(OCc3ccccc3C(=O)OC)cccn12,13.4% (inactive)
16,O=C1/C(=C\c2ccc([N+](=O)[O-])cc2)CS(=O)(=O)C/C1=C/c1ccc([N+](=O)[O-])cc1,100% (active)
17,Cc1c(C(=O)NCC2CC2)sc(=O)n1Cc1cccc(F)c1,-1.67% (inactive)
18,CC(NCC(=O)Nc1ccccc1C(=O)NC1CC1)c1ccccc1Cl (configuration not stated),6.43% (inactive)
19,O=C(NCCCO)c1cc2c([nH]c3ccccc32)c(-c2ccc(F)cc2)n1,23.9% (inactive)
